A number with no mark means an inactive call. Records with an inconclusive call do not appear. Activity calls are given as the source filed them. Unless noted, the call rests on the fitted dose curve; in most records, active means well fitted curve in the direction sought with a large enough effect in the repeat runs; inconclusive means weak or mixed curves; inactive means no such curve, though single readings can be large; an effect the other way counts as inactive or inconclusive.

Experiment [1] can be described thus: qHTS assay to identify small molecule antagonists of the progesterone receptor (PR) signaling pathway - cell viability counter screen (AID 1346798). Further: nearly all actives have a fitted effect of over 50% in size. Further: potency means the concentration at half of the fitted maximal effect. In a few lines: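 Counter screen for cytotoxicity: viability of PR-UAS-bla HEK293T cells was measured with CellTiter-Glo luminescence following 16 hr compound exposure in the presence of R5020.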
(In qHTS, concentration-response curves come from the screen itself.)

The nature of experiment [2]: qHTS assay to identify small molecule agonists of the progesterone receptor (PR) signaling pathway - cell viability counter screen (AID 1346799; calls by dose curve; further: nearly all actives have a fitted effect of over 45% in size; further: potency means the concentration at half of the fitted maximal effect). The procedure, abridged: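 Cells (PR-UAS-bla HEK293T) are plated at 3,000/well in 2% charcoal-stripped FBS medium, rested 6 hr, dosed and incubated 16 hr at 37C. CellTiter-Glo is then added and luminescence measured after 30 min at room temperature.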

Experiment [3] in a line: qHTS assay to identify small molecule antagonists of the TGF-beta/Smad signaling pathway - cell viability counter screen (AID 1346824). Further: nearly all actives have a fitted effect of over 50% in size. Further: potency means the concentration at half of the fitted maximal effect. In a few lines:
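Cytotoxicity counter-screen run in the same wells as the beta-lactamase Smad reporter read: CellTiter-Glo luminescence after 30 min at room temperature. HEK 293T SBE-bla cells had 5 hr compound exposure at 37 C with TGF-beta1 (0.25 ng/mL stock).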

Experiment [4] in a line: qHTS assay to identify small molecule agonists of the TGF-beta/Smad signaling pathway - cell viability counter screen (AID 1346829). Further: nearly all actives have a fitted effect of over 45% in size. Further: potency means the concentration at half of the fitted maximal effect. The procedure, abridged:
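Tox21 qHTS format: SBE-bla HEK 293T cells treated with DMSO-dissolved compounds for 5 hr; CellTiter-Glo luminescence after 30 min at room temperature.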

Experiment [5] can be described thus: qHTS assay to identify small molecule agonists of the TGF-beta/Smad signaling pathway (AID 1346859; active means well fitted activation curve with a large enough effect in the signal ratio in the repeat runs, not every such curve was filed as active; the % refers to the signal ratio; further: series mostly up to about 77 µM). In a few lines: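 Reporter line: HEK 293T with stably integrated SBE-controlled beta-lactamase. Compound exposure lasts 5 hr at 37 C and 5% CO2; substrate loading follows for 2 hr at room temperature, with emission read at 460 and 530 nm.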
The target in experiment [6] is Thyrotropin-releasing hormone receptor (Homo sapiens) (UniProt P34981). In words: qHTS assay to identify small molecule antagonists of the thyrotropin-releasing hormone receptor (TRHR) signaling pathway (AID 1346877; active means well fitted inhibition curve with a large enough effect in the repeat runs, not every such curve was filed as active; further: series mostly up to about 51 µM). The procedure, abridged: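 In this cell-based calcium flux format, HEK293 cells expressing TRHR received test compound for 5 min before the agonist TRH (1 nM final). Dye loading lasted 2 h at 37 °C.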
Thyrotropin-releasing hormone receptor (Homo sapiens), sequence (P34981 whole entry, looked up): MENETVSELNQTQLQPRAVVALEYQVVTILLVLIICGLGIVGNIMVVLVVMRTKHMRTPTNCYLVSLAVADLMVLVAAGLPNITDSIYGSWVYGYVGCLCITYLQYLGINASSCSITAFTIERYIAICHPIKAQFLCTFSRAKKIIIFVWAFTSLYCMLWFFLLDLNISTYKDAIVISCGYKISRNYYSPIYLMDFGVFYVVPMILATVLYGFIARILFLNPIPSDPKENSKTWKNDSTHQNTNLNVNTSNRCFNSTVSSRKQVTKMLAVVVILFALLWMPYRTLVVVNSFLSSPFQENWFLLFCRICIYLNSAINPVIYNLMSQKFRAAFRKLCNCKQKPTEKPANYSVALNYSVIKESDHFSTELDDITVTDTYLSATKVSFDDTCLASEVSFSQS

For experiment [7] the target is unchanged. In words: qHTS assay to identify small molecule agonists of the thyrotropin-releasing hormone receptor (TRHR) signaling pathway (AID 1346891; calls by dose curve; further: potency means the concentration at half of the fitted maximal effect; on activation: series mostly up to about 58 µM). In a few lines: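 Cells: TRHR-Hek293, seeded and incubated 18 h. Dye loading: 2 h at 37 °C. Compound added from DMSO stock by pin tool. Read-out: kinetic calcium fluorescence over 3 min.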
Experiment [8] is described as follows: Human pregnane X receptor (PXR) small molecule agonists, qHTS cell viability counter screen (AID 1346977). Further: nearly all actives have a fitted effect of over 50% in size. Further: potency means the concentration at half of the fitted maximal effect. In a few lines: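 Cytotoxicity counter screen run in the same wells as the PXR luciferase assay, using PXR-Luc HepG2 cells in charcoal-stripped serum medium. Viability: CellTiter-Fluor fluorescence after 24hr compound treatment.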
The nature of experiment [9]: Caspase-3/7 induction in HepG2 cells by small molecules, qHTS assay (AID 1346978). Further: nearly all actives have a fitted effect of over 15% in size. In a few lines: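 Caspase-3/7 induction was measured by Caspase-Glo 3/7 luminescence (30 min, room temperature) after a 17 hr compound exposure of wild-type HepG2 cells seeded at 2,000 per well and pre-incubated 5 hr.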
Experiment [10] is described as follows: Caspase-3/7 induction in CHO-K1 cells by small molecules, qHTS cell viability counter screen (AID 1346979). Further: nearly all actives have a fitted effect of over 35% in size. Further: potency means the concentration at half of the fitted maximal effect. The procedure, abridged:
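Cytotoxicity counter screen run in parallel with the caspase-3/7 assay: CHO-K1 cells, 16hr compound treatment at 37C, then CellTiter-Fluor for 1hr before fluorescence reading.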

With `CCn1c2ccccc2c2ccccc21`, the Potency entry in [1], in [2], in experiment [3], in [4], in experiment [6] and in experiment [7] was “inactive” in each case. Moreover, the Potency result in [8], in experiment [9] and in experiment [10] was “inactive” in each case. Further, in [5], the result was inactive.
As to `Oc1ccc2c(c1)CCC2`, the Potency result in [1], in [2], in experiment [3], in experiment [4], in experiment [6] and in experiment [7] was “inactive” throughout. Further, the Potency entry in experiment [8], in experiment [9] and in experiment [10] was “inactive” throughout. Also, the outcome in experiment [5] was inactive.
For the molecule `Cc1c[nH]c(=O)[nH]c1=O`, the Potency result in experiment [1], in experiment [2], in [3], in experiment [4], in [6] and in experiment [7] was “inactive” in each case. Also, the Potency result in experiment [8], in experiment [9] and in [10] was “inactive” in each case. For the same molecule, in experiment [5], the result was inactive.
Regarding `O=C1CCCCCCCCCCCCCC1`, the Potency entry in [1], in experiment [2], in [3], in [4], in [6] and in experiment [8] was “inactive” each time. Further, the Potency result in [9] and in experiment [10] was “inactive” throughout. Besides, in [5], the molecule was called inactive.
Regarding `CC1(C)[C@H](C(=O)OCc2cccc(Oc3ccccc3)c2)[C@@H]1C=C(Cl)Cl`, the Potency result in [1], in experiment [2], in experiment [3], in experiment [4], in [6] and in experiment [7] was “inactive” in each case. The Potency entry in experiment [8], in experiment [9] and in experiment [10] was “inactive” in each case. In [5], the outcome was inactive.
Consider `O=C(Nc1ccc([N+](=O)[O-])cc1)Nc1ccc([N+](=O)[O-])cc1` (tested in a mixture with another compound), for which the Potency in experiment [1] was 1.19 µM (active). The Potency result in experiment [2], in [3], in experiment [4], in [6], in [7] and in experiment [8] was “inactive” each time. Besides, in [9], the Potency entry was “inactive”. For the same molecule, the result in experiment [5] was inactive.
Take `COC(=O)c1ccc([N+](=O)[O-])cc1`: the Potency entry in experiment [1], in [2], in experiment [3], in experiment [4], in experiment [6] and in experiment [8] was “inactive” in each case. The Potency result in experiment [9] and in experiment [10] was “inactive” each time. Moreover, the outcome in [5] was inactive.
For the molecule `CCOC(=O)OC(=O)OCC`, the Potency entry in experiment [1], in experiment [2], in [3], in experiment [4], in [6] and in experiment [7] was “inactive” throughout. Moreover, the Potency entry in experiment [8], in experiment [9] and in [10] was “inactive” each time. In experiment [5], the outcome was inactive.
For `CC(C)(C)c1cc(CCC(=O)OCCSCCOC(=O)CCc2cc(C(C)(C)C)c(O)c(C(C)(C)C)c2)cc(C(C)(C)C)c1O`, the Potency entry in experiment [1], in experiment [2], in experiment [3], in experiment [4], in experiment [6] and in [8] was “inactive” throughout. Further, the Potency entry in experiment [9] and in experiment [10] was “inactive” each time. Also, the molecule was classed as inactive in experiment [5].
As to `CCCC(C)C=O` (stereo not given), the Potency result in [1], in [2], in experiment [3], in experiment [4], in [6] and in experiment [7] was “inactive” each time. The Potency entry in experiment [8], in experiment [9] and in [10] was “inactive” in each case. Besides, the molecule was classed as inactive in experiment [5].
Regarding `Nc1ccc2c(S(=O)(=O)O)cccc2c1S(=O)(=O)O`, the Potency result in experiment [1], in experiment [2], in experiment [3], in experiment [4], in [6] and in experiment [7] was “inactive” throughout. In addition, the Potency entry in [8] and in [9] was “inactive” throughout. The outcome in [5] was inactive.
For the molecule `CCN(CC)c1ccc2c(c1)Oc1cc(N(CC)CC)ccc1C21OC(=O)c2ccccc21`, the Potency entry in experiment [1], in experiment [2], in experiment [3], in experiment [4], in experiment [6] and in experiment [9] was “inactive” in each case. The molecule was called inactive in [5]. Moreover, the Potency in experiment [7] was 15.1 µM (active); in [8], 4.22 µM (active); in experiment [10], 2.37 µM (active).
Consider `Cc1cccc(C)c1C`, for which the Potency result in experiment [1], in experiment [2], in experiment [3], in [4], in [6] and in experiment [7] was “inactive” each time. Besides, the Potency entry in experiment [8], in experiment [9] and in experiment [10] was “inactive” in each case. Also, the molecule was classed as inactive in [5].
In the case of `CCCCCCCCSCc1cc(C)c(O)c(CSCCCCCCCC)c1`, the Potency entry in [1], in [2], in experiment [3], in [4], in experiment [6] and in [7] was “inactive” throughout. Also, the Potency entry in [8] and in experiment [9] was “inactive” throughout. Besides, the molecule was classed as inactive in [5]. The Potency in experiment [10] is 68.6 µM (active).
Turning to `CSc1ccc(O)cc1C`, the Potency in experiment [1] is 61.1 µM (active). For the same molecule, the Potency entry in experiment [2], in experiment [3], in experiment [4] and in [9] was “inactive” in each case. In addition, the molecule was called inactive in experiment [5].
Regarding `C=CC(=O)OCC(Br)CBr` (stereo not given), the Potency result in [1], in experiment [2], in [3], in [4], in experiment [8] and in [9] was “inactive” each time. In addition, the outcome in experiment [5] was inactive.
Regarding `Nc1cc([N+](=O)[O-])ccc1Cl`, the Potency result in experiment [1], in experiment [2], in experiment [3], in experiment [4], in [8] and in [9] was “inactive” each time. The Potency result in experiment [10] was “inactive”. The outcome in experiment [5] was inactive.
Turning to `CC(C)c1ccc2sc3ccccc3c(=O)c2c1`, the Potency result in experiment [1], in [2], in [3], in experiment [4], in experiment [8] and in experiment [9] was “inactive” each time. In addition, the Potency entry in experiment [10] is “inactive”.
Consider `[Cl][Eu]([Cl])[Cl]`, for which the Potency result in [1], in experiment [2], in [3], in [4], in experiment [6] and in [8] was “inactive” throughout. The Potency result in [9] and in [10] was “inactive” each time. Moreover, the result in [5] was inactive.
Turning to `O=C(CCCCCCCCc1cccnc1)N1CCC(C=C(c2ccccc2)c2ccccc2)CC1`, the Potency in experiment [1] is 30.6 µM (active); in experiment [2], 30.6 µM (active); in experiment [3] it was 54.9 µM (active); in experiment [4] it was 54.9 µM (active). Also, the Potency entry in [6], in [7] and in experiment [9] was “inactive” each time.
Turning to `Oc1cccc2c(O)cccc12`, the Potency entry in [1], in experiment [2], in [3], in experiment [4], in experiment [6] and in experiment [9] was “inactive” each time. Further, the call in experiment [5] was inactive. Moreover, in experiment [10], the Potency was 54.5 µM (active).
Consider `CCN(CC)c1ccc(C=O)c(O)c1`, for which the Potency entry in experiment [1], in [2], in experiment [3], in [4], in experiment [8] and in experiment [9] was “inactive” each time. In addition, the molecule was classed as inactive in experiment [5].
With `Nc1c(Br)cc([N+](=O)[O-])cc1Br`, the Potency result in experiment [1], in experiment [2], in experiment [3], in experiment [4], in [8] and in experiment [9] was “inactive” each time. Moreover, the Potency result in [10] is “inactive”. Further, the outcome in experiment [5] was inactive.
Consider `CC(Cc1ccc(O)c(O)c1)C(C)Cc1ccc(O)c(O)c1` (stereo not given), for which the Potency entry in [1], in experiment [2], in experiment [3], in [4], in experiment [8] and in experiment [9] was “inactive” throughout. Besides, the molecule was called inactive in [5]. Further, the Potency in experiment [10] is 54.5 µM (active).

For the origin of these results see PubChem BioAssay (Tox21).
